We go through 13 compounds from the supplement of paper PMC8047044.

Assay [1] deals with Neuro-2a. Briefly: neurite formation score, plate-normalized to DMSO control mean 5.04 (score (0-8 scale)); higher = more or longer neurites. The note with it: 1 µM. The method, then:
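Neuro-2a mouse neuroblastoma cells in PLL-coated 96-well plates were pre-treated for 1 h in DMEM(+) with each kinase inhibitor at 1 µM, then switched to serum-free DMEM(-) with inhibitor to induce neurite outgrowth and fixed about 2-3 h later. Three blinded observers scored neurite formation from 0 (no neurites) to 8 (long neurites on almost all cells).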

The test system of assay [2] is Neuro-2a. The description is as above. The note with it: 0.1 µM. The method, then: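 Neuro-2a mouse neuroblastoma cells in PLL-coated 96-well plates were pre-treated for 1 h in DMEM(+) with each kinase inhibitor at 0.1 µM, then switched to serum-free DMEM(-) with inhibitor to induce neurite outgrowth and fixed about 2-3 h later. Three blinded observers scored neurite formation from 0 (no neurites) to 8 (long neurites on almost all cells).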

Several values for one entry are separate records, joined by “and”; a condition that tells them apart may be missing. Equal values may be shown once. Where a name gives a salt, the structure may show the parent alone.

As to `Cc1cnc(-c2cnc(NCCNc3ccc(C#N)cn3)nc2-c2ccc(Cl)cc2Cl)[nH]1`, the neurite formation score in the assay with Neuro-2a [1] is 5.29 and 4.57; in the assay on Neuro-2a [2], 4.92 and 4.04.
Take `COc1cc(Nc2ncc(F)c(Nc3ccc4c(n3)NC(=O)C(C)(C)O4)n2)cc(OC)c1OC`: the neurite formation score with Neuro-2a [1] was found to be 5.63; in the assay on Neuro-2a [2], 4.58.
Regarding `CN(C)CCCn1cc(C2=C(c3c[nH]c4ccccc34)C(=O)NC2=O)c2ccccc21`, the values for the neurite formation score in the assay on Neuro-2a [1] and in the assay on Neuro-2a [2] were 5.24 and 5.54, respectively.
With `Cc1ccc(NC(=O)c2cccc(C(C)(C)C#N)c2)cc1Nc1ccc2ncn(C)c(=O)c2c1`, the neurite formation score in the assay on Neuro-2a [1] came to 5.24; with Neuro-2a [2] it was 4.88.
On the same counts, the results for `Cc1csc(-c2nnc(Nc3ccc(Oc4ncccc4-c4ccnc(N)n4)cc3)c3ccccc23)c1` are 3.36 and 4.58.
The matching figures for `CNC(=O)Nc1ccc(-c2nc(N3CC4CCC(C3)O4)c3cnn(C4CCC5(CC4)OCCO5)c3n2)cc1`: 3.54 and 4.75.
On the same counts, the results for `Cc1cc(C(=O)NOCCO)c(Nc2ccc(I)cc2F)n(C)c1=O` are 3.96 and 3.92.
Turning to `Nc1cccc(S(=O)(=O)N2CCCN(S(=O)(=O)c3ccc4c(c3)OCCO4)CC2)c1`, the values for the neurite formation score in the assay with Neuro-2a [1] and in the assay on Neuro-2a [2] were 4.14 and 4.09, respectively.
In the case of `O=C(O)c1ccc(Nc2ncc3c(n2)-c2ccc(Cl)cc2C(c2c(F)cccc2F)=NC3)cc1`, the neurite formation score in the assay with Neuro-2a [1] was determined as 3.47; in the assay on Neuro-2a [2] it was 2.76.
Turning to `Nc1nc(Nc2ccc3c(c2)CCC(N2CCCC2)CC3)nn1-c1cc2c(nn1)-c1ccccc1CCC2` (stereo unspecified), the figures for the neurite formation score in the assay with Neuro-2a [1] and in the assay on Neuro-2a [2] were 4.24 and 4.54, respectively.
As for `Cc1cc([C@@H](C)Nc2ccccc2C(=O)O)c2nc(N3CCOCC3)cc(=O)n2c1`, the neurite formation score is 4.57 in the assay with Neuro-2a [1] and 4.54 in the assay on Neuro-2a [2].
On the same counts, the results for `CNC(=O)c1ccccc1Nc1cc(Nc2ccc(N3CCOCC3)cc2OC)ncc1C(F)(F)F` are 5.02 and 5.58.
On the same counts, the results for `O=S(=O)(c1cccc2cnccc12)N1CCCNCC1` [Fasudil (HA-1077) HCl] are 4.24 and 5.21.
